Data reported in paper PMC5540273 (PLoS ONE, 2017).

Legend:
Details in all cases: concentration: 1 μM, replicates: in singlicate; n = 1
EPHA7 = tested on: EPHA7
EPHA8 = tested on: EPHA8
EPHB1 = tested on: EPHB1
EPHB2 = tested on: EPHB2
EPHB3 = tested on: EPHB3
EPHB4 = tested on: EPHB4
EPHB6 = tested on: EPHB6
ERBB2 = tested on: ERBB2
ERBB3 = tested on: ERBB3
ERBB4 = tested on: ERBB4
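Note: KINOMEscan kinase panel screen.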

Row | Compound | %Inh (EPHA7) [%] | %Inh (EPHA8) [%] | %Inh (EPHB1) [%] | %Inh (EPHB2) [%] | %Inh (EPHB3) [%] | %Inh (EPHB4) [%] | %Inh (EPHB6) [%] | %Inh (ERBB2) [%] | %Inh (ERBB3) [%] | %Inh (ERBB4) [%]
1 | CCOc1nccc(-c2c(-c3ccc(F)cc3)ncn2C2CCNCC2)n1 [SB-249175] | 0 | 0 | 0 | 11 | 0 | 0 | 14 | 5 | 36 | 30
2 | CN(c1ccc(NC(=O)N2CCN(CCCN3CCOCC3)CC2)cc1)c1ccnc(Nc2ccc(CS(C)(=O)=O)cc2)n1.Cl [GW830899] | 0 | 0 | 0 | 4 | 0 | 22 | 81 | 2 | 17 | 0
3 | Nc1ncnc2scc(-c3ccc(NC(=O)Cc4cc(F)ccc4F)cc3)c12.O=C(O)C(F)(F)F [SB-731254-M] | 4 | 0 | 0 | 15 | 0 | 5 | 98.8 | 39 | 0 | 53
4 | Cc1ccc(O)cc1Nc1ccnc2cc(-c3ccc(CN4CCCCC4)o3)ccc12 [GW557777] | 0 | 99.7 | 100 | 98.9 | 95.3 | 99.7 | 83 | 0 | 7 | 0
5 | Fc1cc(Cl)ccc1Nc1ccnc2cc(-c3ccc(CN4CCOCC4)o3)ccc12 [GW560109] | 59 | 90.2 | 50 | 44 | 15 | 55 | 91.7 | 34 | 80 | 25
6 | CC(C)NCC(Cc1ccccc1)NC(=O)c1cc(Br)c(-c2ccnc3[nH]ccc23)s1.Cl.Cl (stereo not shown) [GSK1383281] | 0 | 0 | 16 | 0 | 2 | 2 | 6 | 16 | 0 | 10
7 | CN(c1ccc(NC(=O)Nc2cccc(Cl)c2)cc1)c1ccnc(N)n1.Cl [GW830707] | 40 | 22 | 34 | 36 | 62 | 61 | 76 | 0 | 17 | 29
8 | CN(C)CCOc1ccc(-c2cc(-c3ccc(Cl)c(O)c3)c(-c3ccncc3)[nH]2)cc1.Cl.Cl [SB-684387] | 2 | 4 | 10 | 15 | 15 | 23 | 34 | 32 | 23 | 32
9 | O=C(O)C(F)(F)F.O=c1[nH]ccc2nc(N[C@@H]3CCNC3)nc(Nc3cc(Cl)cc(Cl)c3)c12 [GSK2188764] | 1 | 5 | 28 | 1 | 4 | 6 | 17 | 4 | 0 | 0
10 | CNc1nccc(-c2ccc3c(N)n[nH]c3c2)n1 [GSK2206003] | 9 | 18 | 5 | 0 | 5 | 2 | 11 | 50 | 8 | 31
11 | CC(=O)Nc1cn2nc(Oc3cccc(NC(=O)c4cccc(C(F)(F)F)c4)c3)ccc2n1 | 7 | 99.5 | 95.1 | 98.6 | 5 | 90.9 | 98.1 | 6 | 41 | 4
12 | Nc1ncc(-c2ccc3nccc(-c4ccncc4)c3c2)cc1S(=O)(=O)N1CCCCC1 [GSK1693850] | 3 | 8 | 0 | 15 | 0 | 8 | 43 | 31 | 0 | 20
13 | CN(c1ccc(F)c(NC(=O)c2cccc(OC(C)(C)C#N)c2Cl)c1)c1ccc2nc(NC(=O)C3CC3)sc2n1 | 0 | 41 | 10 | 2 | 0 | 14 | 88 | 66 | 9 | 67
14 | COc1cccc(-c2nc(-c3ccccc3)[nH]c2-c2ccncc2)c1 [SB-610250] | 9 | 25 | 16 | 0 | 24 | 0 | 22 | 31 | 20 | 0
15 | O=C1NC(=O)C(c2ccccc2Cl)=C1Nc1cccc(Cl)c1 [SB-342409] | 15 | 19 | 8 | 12 | 13 | 15 | 0 | 0 | 0 | 9
16 | COc1cccc2c(-c3ccncc3)c(-c3ccc(F)cc3)nn12 [GW468513] | 0 | 3 | 6 | 0 | 38 | 13 | 37 | 50 | 21 | 68
17 | Cc1cc(-c2c(-c3ccc(F)cc3)ncn2CCCN2CCOCC2)nc(N)n1 [SB-222517] | 0 | 0 | 0 | 12 | 29 | 10 | 0 | 0 | 0 | 0
18 | COc1ccc(C2=C(Nc3cccc(O)c3)C(=O)NC2=O)cc1 [SB-390766] | 4 | 11 | 9 | 87 | 5 | 0 | 10 | 11 | 0 | 12
19 | Cc1ccc(O)cc1Nc1ccnc2ccc(C(C)(C)C)cc12 [GW856805] | 0 | 98.2 | 97.4 | 92.5 | 100 | 97.1 | 24 | 32 | 15 | 24
20 | Cn1cc(-c2ccc3c(c2)CCN3C(=O)Cc2cc(F)cc(C(F)(F)F)c2)c2c(N)ncnc21 [GSK2635225] | 2 | 2 | 21 | 15 | 12 | 8 | 44 | 10 | 0 | 0
21 | Cc1ccc(-c2ccc3occ(-c4ccc(S(C)=O)cc4)c3c2)nn1 (stereo not shown) | 0 | 0 | 0 | 14 | 14 | 6 | 0 | 0 | 0 | 3
22 | Fc1cc(Cl)ccc1Nc1ccnc2cc(-c3ccc(CN4CCSCC4)o3)ccc12 [GW560106] | 0 | 72 | 43 | 19 | 0 | 50 | 91.2 | 44 | 77 | 39
